FMDV FLuc = antivirals against foot and mouth disease virus. AID 1745856. 120,000 compounds, 0.23% hits. FMDV antiviral cell assay, firefly luciferase signal. Potency, µM (titrated, usually from 57.5 µM), without a hit: at the highest dose activity change, negative = inhibition, hits mostly inhibitors; note: nearly all actives have a fitted effect of over 60% in size
FMDV Renilla = antivirals against foot and mouth disease virus replicon | FMDV replicon cells, Renilla luciferase signal | Potency, µM (titrated, usually from 57.5 µM), for the others: at the highest dose activity change, negative = inhibition, actives largely listed as inhibitors | 120,000 compounds, 0.32% hits | AID 1745857; note: nearly all actives have a fitted effect of over 55% in size
Numbers without * were called inactive; ? = inconclusive; [ ] = remark or other dose. Rows were chosen to be rich in hits. Some 0.45% of all compounds tested hit in one or more screens of this group. Calls come from the whole dose curve. % is set by controls: 0 for no effect and ±100 for the full control effect; potency is the fitted concentration of half-maximal effect.

SMILES	FMDV FLuc	FMDV Renilla
CCCCC(CC)CN=C(N)NC(N)=NCCCCCCN=C(N)NC(N)=NCC(CC)CCCC (stereo not given)	?	28µM*
O=C(O)c1cc(NCc2ccccc2OCc2ccccc2)ccc1N1CCOCC1	6%	35%
Cc1ccc(C2=NC(C(F)(F)F)(C(F)(F)F)c3c(n(-c4ccccc4)c(=O)[nH]c3=O)N2)cc1	5%	3%
CCCCCCc1ccc(C(=O)Oc2ccc(Cl)cc2)cc1	-7%	-7%
Cc1ccc(-c2cc(C(=O)Nc3ccccn3)c3ccccc3n2)s1	58%	4%
Cc1ccc(/C=C(/C#N)C(=O)Nc2cccc3ncccc23)cc1	2%	17%
Cc1ccc(Cl)cc1-n1ncc2c(N3CCN(Cc4ccccc4)CC3)ncnc21	22µM*	35µM*
Cc1cc(C)cc(-n2ccnc2SCC(=O)Nc2cccc3ccccc23)c1	2%	13%
O=C1C(=C(c2ccccc2)c2ccccc2)C(Cl)C(Cl)(Cl)c2ccccc21 (stereo not given)	?	11µM*
CCC(Oc1ccc(F)cc1)C(=O)Nc1nc(-c2ccc(F)cc2)ns1 (stereo not given)	25µM*	?
Cc1cc(CS(=O)(=O)Cc2ccccc2Cl)no1	44%	29%
Cn1nc(CC(=O)Nc2ccc(Cl)cc2Cl)c2ccccc2c1=O	?	3.2µM*
CCS(=O)(=O)N1CCc2cc(C(=O)Nc3cccc(C(C)=O)c3)ccc21	61%	9%
C=CCN(CCC(=O)NC(=O)NC)Cc1ccccc1	-6%	-16%
CC(NC(=O)c1ccccc1NC(=O)c1nn(C)c(=O)c2ccccc12)c1ccccc1 (stereo not given)	3.5µM*	4.5µM*
CCn1nnnc1SCCS(=O)(=O)c1cc(Cl)ccc1Cl	-4%	1%
Cc1cc(C)n(-c2ncnc3scc(-c4ccc(Cl)cc4)c23)n1	-6%	-5%
COc1ccc(CCNCc2ccc(Cl)cc2)cc1	2%	8.9µM*
COc1ccc(NC(=O)CCCS(=O)(=O)c2nc(-c3ccc(OC)c(OC)c3)cc(C(F)(F)F)n2)cc1OC	28µM*	-7%
O=C(CCCCl)Nc1ncc(Cc2cccc(Cl)c2)s1	0%	12%
Cc1ccc(-c2cnc(SCC(=O)Nc3cccc(F)c3)o2)cc1C	78%	15%
O=S(=O)(c1ccccc1)c1nc(-c2cccs2)oc1N1CCCCC1	3%	-8%
CCOc1ccc(-c2nnc(SCC(=O)Oc3ccccc3)o2)cc1	3.5µM*	-4%
COc1ccc2cc(COC(=O)C3COc4ccccc4O3)ccc2c1 (stereo not given)	0%	12%
Cc1ccc(OCn2ccc(C(=O)NCc3c(C)nn(C)c3C)n2)c(C)c1	13µM*	10µM*
SMILES	FMDV FLuc	FMDV Renilla
O=C(Nc1ccc(Cl)c(C(F)(F)F)c1)c1ccc(Cl)cc1Cl	22%	?
COc1ccc2c(C)c(CCC(=O)Nc3ccc(F)cc3)c(=O)oc2c1	-6%	15%
CCc1nc2ccccc2c(C(=O)OCC(=O)NC(N)=O)c1C	19%	8%
COC1CC(OC2CCC3(C)C(CC[C@@H]4[C@@H]3CCC3(C)C(C5=CC(=O)OC5)C(OC(C)=O)CC43O)C2)OC(C)C1O (stereo not given in full)	-83%	-76%
Cn1c(=O)c2c(ncn2CC(=O)c2ccc3c(c2)CCC3)n(C)c1=O	-6%	-18%
C=CCNc1nc2c(c(=O)n(C)c(=O)n2C)n1Cc1ccc(Cl)cc1	14µM*	13µM*
COC(=O)c1ccc(NS(=O)(=O)c2ccc(-n3cccn3)cc2)cc1	5%	46%
CC(Oc1cccc(C(F)(F)F)c1)C(=O)NN (stereo not given)	0%	13%
COc1ccc(C(=O)Nc2nc(-c3nnn(-c4ccccc4Br)c3C)ns2)cc1	14µM*	14µM*
Cc1cc(C=O)c(C)[nH]1	-10%	-3%[1.06 µM]
O=C1COc2ccc(-c3csc(Nc4ccccc4)n3)cc2N1	29%	?
CCc1c(C)sc2c1CCN(C(=O)Nc1ccc(F)c(Cl)c1)C2c1ccc(F)cc1 (stereo not given)	35µM*	?
CC(=O)c1ccc(S(=O)(=O)N2CCn3cccc3C2c2ccccc2F)cc1 (stereo not given)	13%	32µM*
N#C/C(=C\c1ccc(OCc2cccc(C(=O)O)c2)cc1)C(=O)N1CCOCC1	-100%	2%
COc1ccc(-n2ccnc(NCCc3ccccc3)c2=O)cc1OC	-2%	5%
N#CCOc1ccc(COc2cccc(C#N)c2)cc1	111%	8%
COc1ccc(-c2cc(C(F)(F)F)nc(S(C)(=O)=O)n2)cc1	-32%	?
CCOC(=O)CCCCCNCc1ccccc1	-6%	-2%
O=S(=O)(Nc1cccc2cccnc12)c1ccc(F)cc1	?	22µM*
C[N+]1(CCCCCCCCCCCCCO)CCCC1	?	20µM*
CCC(C)S(=O)(=O)c1oc(-c2cccs2)nc1S(=O)(=O)c1ccccc1 (stereo not given)	32µM*	-5%
CN(C)CCCNC(=O)c1cc(-c2ccc(-c3ccccc3)cc2)nc2ccccc12	99%	8.9µM*
C(#CCN1CCOCC1)CC(c1ccccc1)c1ccccc1	11%	10%
COc1ccc(-n2nnnc2C2CCN(S(=O)(=O)c3ccc(F)cc3Cl)CC2)cc1	-1%	-1%
OCCCCCCCCCCCCCCCO	-6%	-12%
SMILES	FMDV FLuc	FMDV Renilla
c1ccc(Nc2nc(NCc3ccco3)c3ccccc3n2)cc1	-7%	?
Cc1cc(C)c(NC(=O)COC(=O)c2cccc(C)c2O)c(Cl)c1	10%	-2%
CN(c1ncnc2scc(-c3ccc(F)cc3)c12)C1CCCCC1	2%	-3%
CCOc1ccc(NC(=O)C(C)Oc2cc(C)cc(C)c2)c2cccnc12 (stereo not given)	-8%	-14%
O=c1[nH]c(CSc2ccc(F)c(Cl)c2)nc2ccsc12	88%	26%
CCN1C(=O)COc2ccc(-c3nc(NC(=O)c4ccccc4)sc3C)cc21	14µM*	10µM*
C1C2CC3CC1CC(C2)C3NC12CC3CC(CC(C3)C1)C2 (stereo not given)	188%	-2%
Clc1ccc(CN2CCc3ccccc3C2)cc1	25%	-5%
N#Cc1ccc(NC(=O)c2csc3c2CCCC3)cc1	175%	1%
CCCNc1ncnc2onc(-c3ccc(C)cc3)c12	8%	15%
O=C(O)CCCc1nc2ccccc2c2nc(=O)c(-c3ccccc3)nn12	86%	6%
O=C(/C=C/N1CCC(CCCC2CCN(/C=C/C(=O)C(F)(F)F)CC2)CC1)C(F)(F)F	?	10µM*
CC(NC(=O)c1ccc(CS(C)(=O)=O)cc1)c1ccc(F)cc1 (stereo not given)	-15%	-5%
COc1ccc(NC(=O)C(C)Oc2cccc(C)c2C)c2cccnc12 (stereo not given)	?	4µM*
CCCNc1ncnc2onc(C)c12	11%	-5%
O=C(NC12CC3CC(CC(C3)C1)C2)c1ccc(-c2nc3ccccc3s2)s1	20µM*	20%
COc1cccc2sc(N3CCN(C(=O)CCS(=O)(=O)c4ccc(F)cc4)CC3)nc12	35µM*	?
Cc1ccc([N+](=O)[O-])[c]2c1[O][Hg]2	2.8µM*	?
CC1CCC(C(C)C)C(OC(=O)COC(=O)c2ccc(CSc3ccc(Cl)cc3)cc2)C1 (stereo not given)	-2%	10%
Cc1cc(N2CCOCC2)nc(Nc2ccc(NC(=O)CCc3ccccc3)cc2)n1	5µM*	4µM*
